Experimental data taken from PubChem BioAssay.
Values without a mark were called inactive. No rule for the calls is given here.

The compounds below were run on Aerobactin synthetase IucA (Klebsiella pneumoniae hvKP1) (assay: IucA enzyme inhibition, primary screen, biochemical, Spectrum library (AID 1346200;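 also: 100% = wells without compound and 0% = wells lacking enzyme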)). Conditions: malachite green pyrophosphate, A620, at 8 µM, hits give low values.
`C1CCC(C(CC2CCCCN2)C2CCCCC2)CC1` (stereo not given) was tested, and the activity remaining was 103%.
With `CC(=O)Nc1ccc(OC(=O)c2ccccc2O)cc1` the activity remaining was 101%.
`CC(=O)N(O)CCCCCNC(=O)CCC(=O)N(O)CCCCCNC(=O)CCC(=O)N(O)CCCCCN` showed an activity remaining of 117%.
In the case of `CC1(C)S[C@@H]2C(N3C(=O)[C@@H](c4ccccc4)NC3(C)C)C(=O)N2[C@H]1C(=O)O` (stereo not given in full), the activity remaining is reported as 108%.
`Cc1cc(O)c(C=O)c(O)c1C(=O)O` showed an activity remaining of 124%.
With `CC(N)CCCC(C)(C)O` (stereo not given) the activity remaining was 123%.
In the case of `COc1cc(-c2coc3cc(O[C@@H]4O[C@H](CO)[C@@H](O)[C@H](O)[C@H]4O)c(OC)c(O)c3c2=O)cc(O)c1OC`, the activity remaining is reported as 120%.
Work on `COC(=O)C1[C@H]2C[C@H]3c4[nH]c5ccccc5c4CCN3C[C@@H]2CC[C@@H]1O` (stereo not given in full) yielded an activity remaining of 112%.
Work on `COc1c2occc2c(OC)c2c(=O)cc(C)oc12` yielded an activity remaining of 116%.
For `CC(=O)O[C@H]1C[C@@H](OC(C)=O)C(C)(C)C2C[C@@H](OC(C)=O)[C@]3(C)C(CC[C@@]4(C)[C@H](c5ccoc5)OC(=O)[C@H]5O[C@]543)[C@]21C` (stereo not given in full), the activity remaining was 103%.
`CCn1cc(C(=O)O)c(=O)c2cc(F)c(N3CCN(C)CC3)cc21` was tested, and the activity remaining was 109%.
With `CC[C@H]1OC(=O)[C@H](C)[C@@H](O[C@H]2C[C@@](C)(OC)[C@@H](O)[C@H](C)O2)[C@H](C)[C@@H](O[C@@H]2O[C@H](C)C[C@H](N(C)C)[C@H]2O)[C@](C)(O)C[C@@H](C)CN(C)[C@H](C)[C@@H](O)[C@]1(C)O` the activity remaining was 104%.
`Cc1ncc(CO)c(CO)c1O` was tested, and the activity remaining was 102%.
`CN(C)CC/C=C1/c2ccccc2COc2ccccc21` showed an activity remaining of 99.3%.
`Cc1c(Cl)cccc1Nc1ccccc1C(=O)O` gave an activity remaining of 82.9%.
With `COc1cc2c(cc1OC)C(=O)OC2` the activity remaining was 110%.
For `CCCCC(=O)N(Cc1ccc(-c2ccccc2-c2nn[nH]n2)cc1)[C@H](C(=O)O)C(C)C`, the activity remaining was 121%.
Compound `CC(=O)C1CC[C@H]2C3CC[C@H]4C[C@H](O)CC[C@]4(C)C3CC[C@]12C` (stereo not given in full) has an activity remaining of 93.6%.
Compound `CCC(=O)O[C@]1(C(=O)CCl)[C@@H](C)CC2C3CCC4=CC(=O)C=C[C@]4(C)[C@@]3(F)[C@@H](O)C[C@@]21C` (stereo not given in full) has an activity remaining of 112%.
`CC(C)NCC(O)COc1cccc2ccccc12` (stereo not given) showed an activity remaining of 105%.
Compound `CCOC(N)=O` has an activity remaining of 107%.
For `COc1cc2c(cc1OC)C1Cc3ccc(OC)c(OC)c3CN1CC2` (stereo not given), the activity remaining was 118%.
Compound `CC(=O)N[C@@H](Cc1c[nH]c2ccccc12)C(N)=O` has an activity remaining of 122%.
For `CC1(C)CC[C@]2(C(=O)O)CC[C@]3(C)C(=CCC4[C@@]5(C)CC[C@H](O)[C@@](C)(CO)C5CC[C@]43C)C2C1` (stereo not given in full), the activity remaining was 97.3%.
`C[C@H]1OC(n2cc(F)c(=O)[nH]c2=O)C(O)[C@@H]1O` (stereo not given in full) was tested, and the activity remaining was 121%.
For `O=C1C=C(O)c2ccccc2C1=O`, the activity remaining was 123%.
`CCCOc1ccc(C(=O)OCCN(CC)CC)cc1N` was tested, and the activity remaining was 109%.
Compound `COc1cc(OC)c2c(=O)c(O)c(-c3ccc(OC)c(OC)c3)oc2c1` has an activity remaining of 107%.
Compound `C=CC(C1=CC(=O)C(OC)=CC1=O)c1ccc(O)cc1` (stereo not given) has an activity remaining of 120%.
In the case of `CC(=O)N1CCCC1C(=O)O` (stereo not given), the activity remaining is reported as 106%.
For `COCCc1ccc(OCC(O)CNC(C)C)cc1` (stereo not given), the activity remaining was 113%.
Compound `Cc1cc(O)c(C=O)c2c1C(=O)Oc1c(COC(=O)/C=C/C(=O)O)c(O)c(C(=O)O)c(C)c1O2` has an activity remaining of 93.9%.
`COC(=O)c1c(OC)cc2c(c1C)Oc1c(Cl)c(O)c(Cl)c(C)c1C(=O)O2` showed an activity remaining of 116%.
`NS(=O)(=O)c1cc2c(cc1Cl)NC(CSCc1ccccc1)=NS2(=O)=O` showed an activity remaining of 113%.
`O=c1cc(-c2ccccc2O)oc2cc(O)ccc12` was tested, and the activity remaining was 100%.
`CC(=O)Oc1ccc2c(c1)CCC1C2CC[C@@]2(C)C1CC[C@@H]2OC(C)=O` (stereo not given in full) gave an activity remaining of 120%.
`COc1ccccc1OCC(O)CO` (stereo not given) showed an activity remaining of 94.5%.
`NNC(=O)c1ccncc1` was tested, and the activity remaining was 106%.
`O=c1c2ccccc2oc2ccccc12` showed an activity remaining of 117%.
Compound `NC(Cc1cc(I)c(Oc2ccc(O)c(I)c2)c(I)c1)C(=O)O` (stereo not given) has an activity remaining of 97.1%.
